Assay outcomes from PubChem.
This is a sample that favours compounds with a hit; in the whole collection about 1.2% have one here.
NR5A2 inv ag: inverse agonists of human LRH-1 (NR5A2). O00482. HEK293T StAR-luciferase reporter, LRH-1 transfected, 24 h. inhibition, % at 3.6 µM. 360,000 compounds, 0.13% hits. AID 602396;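 active = inhibition above the mean inhibition of all tested compounds plus 3 SD, cut at about 73% in these data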
NCOA3 inh: inhibits human SRC3 coactivator; Q9Y6Q9; HEK293 GAL4-SRC3 luciferase reporter, luminescence; inhibition, % at 3.6 µM; 360,000 compounds, 0.17% hits; AID 588352;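 active = inhibition above a per-campaign cutoff, the mean of all compounds plus 3 SD, cut at about 60% in these data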;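 also: higher means less SRC3-driven luciferase light from the GAL4 reporter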
NR2F2 inh: blocks human COUP-TFII nuclear receptor | P24468 | HEK293T NGFI-A luciferase reporter, luminescence | inhibition, % at 8.6 µM | 370,000 compounds, 0.7% hits | AID 686940;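 active = inhibition above a per-plate cutoff, mean inhibition of test wells between control levels plus 3 SD, cut at about 38% in these data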;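 also: cells cotransfected with COUP-TFII expression vector driving the NGFI-A reporter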
Target sequence (P24468 whole entry, looked up): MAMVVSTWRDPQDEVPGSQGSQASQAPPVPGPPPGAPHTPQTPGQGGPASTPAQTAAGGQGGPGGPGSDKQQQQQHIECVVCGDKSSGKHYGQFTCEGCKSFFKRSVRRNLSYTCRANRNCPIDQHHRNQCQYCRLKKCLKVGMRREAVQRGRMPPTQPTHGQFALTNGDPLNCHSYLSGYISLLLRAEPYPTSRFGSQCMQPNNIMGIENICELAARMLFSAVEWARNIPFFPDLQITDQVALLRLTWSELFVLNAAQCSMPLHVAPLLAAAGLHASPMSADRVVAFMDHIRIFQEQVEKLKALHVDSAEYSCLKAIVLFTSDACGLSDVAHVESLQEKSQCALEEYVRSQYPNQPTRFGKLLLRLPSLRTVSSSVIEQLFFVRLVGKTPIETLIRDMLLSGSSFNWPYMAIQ
SRC2 inh: inhibits human steroid receptor coactivator 2; Q15596; HEK293 GAL4-SRC2 luciferase reporter, luminescence; inhibition, % at 9 µM; 370,000 compounds, 0.17% hits; AID 651957;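 active = inhibition above the mean inhibition of all tested compounds plus 3 SD, set per campaign, cut at about 52% in these data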
Gli-Sufu block: Gli-Sufu pathway antagonism; Sufu-KO-LIGHT fibroblasts, Gli luciferase reporter luminescence; inhibition, % at 5 µM; 340,000 compounds, 0.74% hits; AID 588413;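 active = inhibition above about 55%, limit read from the data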
NCOA1 inh: inhibits human SRC1 coactivator; HEK293 GAL4-SRC1 luciferase reporter, luminescence; Q15788; 360,000 compounds, 0.12% hits; AID 588354; inhibition, % at 3.6 µM;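 active = inhibition above the campaign mean plus 3 SD, with each screening campaign given its own cutoff, cut at about 60% in these data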
Gli-Sufu confirm: Gli-SUFU antagonism confirmation, single concentration. AID 602428. shares compounds with Gli-Sufu block. 2,500 compounds, 40% hits. Sufu-KO-LIGHT cells, Gli luciferase reporter, luminescence. inhibition, % at 5 µM;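 active = mean inhibition at 5 µM reaching about 45%, limit read from the data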
SufuKO cytotox: cytotoxic in Gli-SUFU antagonist counter-screen; shares compounds with Gli-Sufu block; Sufu-KO-LIGHT cells cytotoxicity, ATP luminescence; cytotoxicity, % at 5 µM; 2,500 compounds, 32% hits; AID 651994;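 active = mean cytotoxicity at 5 µM above about 25%, limit read from the data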;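 also: cells exposed to compound overnight for roughly 16 to 18 hours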
Wnt3a counter: Wnt3a reporter inhibition counter-screen; shares compounds with Gli-Sufu block; Wnt-LIGHT cells, Wnt3a-driven luciferase reporter, luminescence; inhibition, % at 6.25 µM; 2,500 compounds, 20% hits; AID 651995;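 active = mean inhibition above about 25%, limit read from the data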
Of the large screens only hits and unclear results are named; the others gave an inactive call (follow-up assays come after a bar, where shown).

Cc1ccc2cc(CN(CC3CCCO3)C(=S)Nc3ccccc3)c(=O)[nH]c2c1C (stereo not drawn)	Gli-Sufu block 65 | Gli-Sufu confirm 81 | SufuKO cytotox 33 | Wnt3a counter inactive
CC1(C)CC(NNCCC#N)=CC(=[N+]2CCCC2)C1	none
O=C(Nc1ccccc1)C1Cc2c(-c3cccc(F)c3)ccnc2O1 (stereo not drawn)	none (no result: Gli-Sufu block)
COc1cccc(-c2nc(NCc3cccnc3)c3ccccc3n2)c1O	none
CCOC(=O)c1c(C)[nH]c(C)c1S(=O)(=O)NCCN1CCN(c2ccccc2F)CC1	Gli-Sufu block 67.0 | Gli-Sufu confirm inactive | SufuKO cytotox inactive | Wnt3a counter inactive
COc1ccc(NC(=O)c2ccc(CNS(=O)(=O)c3cccc(OC)c3)cc2)cc1	none
Cc1noc(C)c1COC(=O)c1ccc(F)c(S(=O)(=O)N2CCCCC2)c1	none
COc1ccc(C(=O)N2CC(=O)Nc3ccc(F)cc3C2c2ccccc2)cc1 (stereo not drawn)	Gli-Sufu block 67 | Gli-Sufu confirm inactive | SufuKO cytotox inactive | Wnt3a counter inactive
CCCNc1nc2c(c(=O)n(C)c(=O)n2C)n1CCc1ccccc1	none
COC(=O)c1cccc(Cn2ccc3ccc(-c4ccc5ccn(C(=O)c6ccc(C)cc6)c5c4)cc32)c1	none (no result: NR5A2 inv ag, NCOA3 inh, Gli-Sufu block, NCOA1 inh)
Cc1ccc(-c2cn(-c3ccc(SC(F)F)cc3)c3[n+]2CCC3)cc1	Gli-Sufu block 76 | Gli-Sufu confirm 80 | SufuKO cytotox 39 | Wnt3a counter inactive
O=C(NCCCn1ccnc1)c1ccc(S(=O)(=O)N2CCCCCC2)cc1	none
O=C(NN=Cc1ccccc1Cl)C(=O)Nc1cccc(C(F)(F)F)c1	none (no result: NR5A2 inv ag, NCOA3 inh, Gli-Sufu block, NCOA1 inh)
C[C@@H]1Cn2cnc(C(=O)N3CCN(C(=O)OC(C)(C)C)CC3)c2C(=O)N1	none (no result: NR5A2 inv ag, NCOA3 inh, Gli-Sufu block, NCOA1 inh)
O=C(CN(C(=O)CCC(=O)Nc1nccs1)c1cccc(F)c1)NCC1CCCO1 (stereo not drawn)	none
CCN1CCc2c(sc(NC(=O)c3cc4ccccc4cc3OC)c2C(N)=O)C1	Gli-Sufu block 69.1 | Gli-Sufu confirm inactive | SufuKO cytotox inactive | Wnt3a counter inactive
Cc1ccccc1Cn1cnc2c(cnn2C(C)(C)C)c1=O	none
CCCNc1nc2c(c(=O)n(C)c(=O)n2C)n1Cc1cccc(C)c1	Gli-Sufu block 65 | Gli-Sufu confirm 59 | SufuKO cytotox inactive | Wnt3a counter 31
COc1cc(CNc2ccc(O)cc2)cc(Br)c1OCc1ccccc1F	none (no result: NR2F2 inh, SRC2 inh)
CCc1cc(C(=O)NC2CCCN(Cc3ccccc3F)C2)n(C)n1 (stereo not drawn)	Gli-Sufu block 65 | Gli-Sufu confirm inactive | SufuKO cytotox inactive | Wnt3a counter inactive
O=C(NCc1ccccc1)[C@@H]1CCCN1C(=O)[C@H]1CCCN1C(=O)c1ccc(F)c(F)c1	none (no result: NR5A2 inv ag, NCOA3 inh, Gli-Sufu block, NCOA1 inh)
C=CCN1C(C(=O)OC)CN(Cc2cn(CCC3OCCO3)nn2)CCS1(=O)=O (stereo not drawn)	none (no result: NR5A2 inv ag, NCOA3 inh, Gli-Sufu block, NCOA1 inh)
NC(=O)c1ncn([C@@H]2O[C@H](C(=O)N3CCN(Cc4ccccn4)CC3)[C@@H](O)[C@H]2O)n1	none (no result: NR5A2 inv ag, NCOA3 inh, Gli-Sufu block, NCOA1 inh)
CCCCOC(=O)NC1CCc2cc(OC)c(OC)c(OC)c2-c2ccc(SC)c(=O)cc21 (stereo not drawn)	Gli-Sufu block 63.7 | Gli-Sufu confirm 53.5 | SufuKO cytotox 63.8 | Wnt3a counter inactive
CC1(C)CC(N2CCOCC2)=CC(=[N+]2CCOCC2)C1	none
Cc1cccc(NC(=O)Cn2cc(C(=O)C3CC3)c3ccccc32)c1C	Gli-Sufu block 80 | Gli-Sufu confirm 83 | SufuKO cytotox 33 | Wnt3a counter inactive
CC(C)C(C)(C#N)NC(=O)CSc1nnc(-c2ccncc2)n1Cc1ccccc1 (stereo not drawn)	Gli-Sufu block 95.0 | Gli-Sufu confirm inactive | SufuKO cytotox inactive | Wnt3a counter inactive
O=C(Nc1ccc(F)c(Cl)c1)c1cc(C2CCCCN2C(=O)c2ccc(Cl)cc2)on1 (stereo not drawn)	none (no result: Gli-Sufu block)
CCOC(=O)c1oc2ccccc2c1NC(=O)C1CCCCC1	Gli-Sufu block 97 (no result: NR2F2 inh, SRC2 inh) | Gli-Sufu confirm inactive | SufuKO cytotox inactive | Wnt3a counter inactive
O=C(CNS(=O)(=O)c1cccs1)N1CCN(c2ncccn2)CC1	none (no result: NR5A2 inv ag, NCOA3 inh, Gli-Sufu block, NCOA1 inh)
COc1ccc(N2CCN(C(=O)c3ccc(Cn4nc(C)c([N+](=O)[O-])c4C)o3)CC2)cc1	Gli-Sufu block 90 | Gli-Sufu confirm inactive | SufuKO cytotox 27 | Wnt3a counter inactive
Fc1ccc(Cn2cnc3ccccc32)cc1	none
CC[C@H](CCC(=O)N(c1ccccc1)c1ccccc1)C1CC1	none (no result: NR5A2 inv ag, NCOA3 inh, Gli-Sufu block, NCOA1 inh)
CCN(CC)CCN(C(=O)c1cc2ccccc2cc1OC)c1nc2ccc(F)cc2s1	none | Gli-Sufu confirm inactive | SufuKO cytotox inactive | Wnt3a counter inactive
Cc1c(C(=O)N/N=C/c2ccc(Cl)cc2)[nH]c2ccc(Cl)cc12	none | Gli-Sufu confirm 55 | SufuKO cytotox 58 | Wnt3a counter inactive
COC(=O)[C@]12C[C@H](CC(=O)NCc3cccc4ccccc34)C(=O)N(CCc3ccc(OC)c(OC)c3)C1=C[C@H](C(C)(C)C)O[C@@H]2C	none (no result: NR5A2 inv ag, NCOA3 inh, Gli-Sufu block, NCOA1 inh)
FC(F)(F)c1ccncc1-c1nnnn1-c1ccc(Cl)cc1	none
N#CC1C=Cc2c(ccc3ccccc23)N1C(=O)c1ccccc1 (stereo not drawn)	none | Gli-Sufu confirm 61.0 | SufuKO cytotox 57.3 | Wnt3a counter inactive
CC1=NN(c2ccccc2)C(=O)/C1=C\C=C\c1ccccc1	none
COc1ccc(-c2cn(-c3ccc(Br)cc3)c3[n+]2CCS3)cc1	Gli-Sufu block 74.5 | Gli-Sufu confirm 76.3 | SufuKO cytotox inactive | Wnt3a counter 60.8
CCc1nc2ccccc2c(NC(=O)CN2CCC(C)CC2)c1C	none | Gli-Sufu confirm inactive | SufuKO cytotox inactive | Wnt3a counter inactive
O=C(NCCc1c[nH]c2ccccc12)c1cc2sccc2n1Cc1ccccc1	none
